Cruzain inh noDet = inhibitors of Trypanosoma cruzi cruzain without detergent; P25779; purified cruzain, Z-FR-AMC fluorescence, no detergent; Potency, µM, without a hit: max response, negative = inhibition, actives largely listed as inhibitors; 2.3% of 200,000 active; AID 1476;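 note: plate controls were enzyme without inhibitor for no effect and buffer without enzyme for full effect; nearly all actives have a fitted effect of over 40% in size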
Target sequence (P25779 123-467 limits assumed): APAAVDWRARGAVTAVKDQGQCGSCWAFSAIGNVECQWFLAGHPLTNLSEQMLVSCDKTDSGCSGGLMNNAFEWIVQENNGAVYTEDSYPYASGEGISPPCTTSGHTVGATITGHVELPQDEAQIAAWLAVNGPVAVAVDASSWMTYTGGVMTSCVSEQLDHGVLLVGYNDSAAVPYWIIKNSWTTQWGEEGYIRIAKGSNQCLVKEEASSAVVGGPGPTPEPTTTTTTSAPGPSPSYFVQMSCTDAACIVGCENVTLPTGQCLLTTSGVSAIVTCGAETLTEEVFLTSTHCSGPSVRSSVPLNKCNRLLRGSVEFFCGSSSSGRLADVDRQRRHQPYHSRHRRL
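Detergent-free condition (0.00005% Triton X-100) in acetate buffer pH 5.5 with DTT. 1.5 nM enzyme and compound were pre-mixed 15 min, then 2 uM Z-FR-AMC substrate added; reaction progress from fluorescence change between first and third reads (60 s).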
Cruzain Triton = blocks cruzain activity in presence of Triton detergent; P25779; purified cruzain, Z-FR-AMC fluorescence, 0.01% Triton; Potency, µM, without a hit: max response, negative = inhibition, usual class: inhibitors; 0.43% of 200,000 active;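 note: plate controls were neutral wells for no effect and buffer without enzyme for full effect; nearly all actives have a fitted effect of over 40% in size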
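Z-FR-AMC hydrolysis (2 uM substrate) by cruzain (1.5 nM) monitored kinetically at ex 360/em 450 nm after 15 min room-temperature compound exposure; 0.01% Triton X-100, pH 5.5, 5 mM DTT.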
Active calls of the source: *; ? = inconclusive; ! = a repeat was not active. Compounds with a hit are over-represented: about 2.6% of the library has one in this group of screens. Calls come from the whole dose curve; as a rule, active = well fitted curve in the direction sought with a large enough effect; inconclusive = small, poorly fitted or top-dose-only effect, or another doubt; inactive = no such curve, though single readings can be large; an effect the other way counts as inactive or inconclusive. Potency is the fitted concentration of half-maximal effect.

SMILES	Cruzain inh noDet	Cruzain Triton
COc1ccc(C(C(=O)NC2CCCC2)N(C(=O)c2ccoc2C)c2ccccc2)cc1 (stereo not drawn)	-7.0%	-1.7%
CCN(CC)CCNc1ncnc2c1[nH]c1ccc(OC)cc12	?	4.2%
COC(=O)c1ccc(CSc2nnc(C)s2)cc1	-12.8%	7.1%
CCCCCCn1c(O)c(/C=C2\C=NN=C2c2ccccc2)sc1=S	15.8µM*	2.3%
CCOC(=O)CSc1nc2cc(C(=O)NCc3ccco3)ccc2c(=O)n1-c1ccc(F)cc1	10µM*	-1.2%
COc1ccc(OC)c(NC(=O)c2cnc(Nc3ccc(C)c(Cl)c3)c3ccccc23)c1	6.31µM*	-4.1%
O=C(Nc1ccc2nc(SCC(=O)N3CCc4ccccc43)sc2c1)c1cccc(Cl)c1	?	-0.7%
NC(=O)c1ccccc1NC(=O)Cn1nc(Cc2cccnc2)c2ccccc2c1=O	-1.6%	-9.5%
Cc1ccc(S(=O)(=O)c2c(Nc3ccc(C)c(C)c3)sc(C(=O)c3ccc4c(c3)OCO4)c2N)cc1	2.51µM*	-2.4%
CC(=O)Nc1nonc1-c1nnc(SCC(=O)N(C)c2ccccc2)n1C	2.6%	-0.6%
COC(=O)c1ccc(C(NC(=O)OCc2ccccc2)/C(F)=C/[C@@H](C)C(=O)NCc2cc(F)cc(F)c2)cc1 (stereo partly drawn)	-2.8%	-1.4%
CN(C)S(=O)(=O)c1ccc(C(=O)Nc2nnc(SCc3cccc(F)c3)s2)cc1	3.98µM*	-0.7%
O=C(CCC(=O)N1CC2CCCN2c2ccccc21)NCc1ccc(F)cc1 (stereo not drawn)	-5.8%	-7.0%
Cc1nn(CC(=O)NCc2cccc(Br)c2)c(=O)c2c1sc1ccccc12	28.9%	-1.6%
COc1ccc(-c2cc3ccc(O)c(CN4CCC(C)CC4)c3oc2=O)cc1	18.1%	-0.1%
C=CC[C@](C)(O)c1ccccc1	-1.1%	1.5%
Oc1c(C=C2N=c3ccccc3=N2)sc(=S)n1-c1ccccc1	10µM*	-3.1%
O=C(O)c1cc(-n2c(/C=C\c3ccc(F)cc3)nc3ccccc3c2=O)ccc1Cl	1.7%	0.3%
Cc1ccc(C)c(-n2nnc(C(=O)Nc3ccc(Br)cc3)c2C)c1	-7.9%	-0.4%
CC(=O)c1cccc(NC(=O)C(OC(=O)/C=C/c2ccc3c(c2)OCO3)c2ccccc2)c1 (stereo not drawn)	10µM*	1.6%
O=C(Cc1cccc2ccccc12)Nc1nnc(-c2cccc([N+](=O)[O-])c2)s1	25.1µM*	0.2%
COc1ccc(Cn2nnnc2C(c2cccs2)N2CCN(c3ccc([N+](=O)[O-])cc3)CC2)cc1 (stereo not drawn)	31.6µM*	-3.4%
CCCCCCC(=O)Nc1c(O)c2ccccc2[nH]c1=O	?	-0.6%
COc1ccc2cc3cc(C(=O)NCc4ccccn4)oc3nc2c1	?	31.6µM*
CN(C)c1ccc([C@@H]2[C@@H]([N+](=O)[O-])[C@H]3C=Cc4ccccc4N3[C@H]2C(=O)c2ccc(Cl)cc2)cc1	7.94µM*	-5.2%
SMILES	Cruzain inh noDet	Cruzain Triton
O=C(CSc1ncnc2ccccc12)c1ccc2c(c1)OCCO2	-5.3%	-5.9%
CCOC(=O)N1CCN(C(=O)c2cnn(-c3cccc(F)c3)c2-n2cccc2)CC1	29.7%	2.5%
COc1ccccc1C(=O)c1c(N)c(-c2nc(-c3ccccc3)cs2)c2ccccn12	10µM*	-5.0%
CCn1c2ccccc2c2cc(NC(=O)C(C)Oc3ccc(OC)cc3)ccc21 (stereo not drawn)	25.1µM*	0.4%
COc1ccc(CNS(=O)(=O)c2cnc(N)nc2)c(OC)c1	-9.1%	-0.1%
Cc1ccc(-c2nc3cc(C(C)C)ccc3o2)cc1NC(=O)c1cc2ccccc2o1	?	-0.7%
CCCCc1cc(=O)oc2cc(OCc3nn[nH]n3)c(Cl)cc12	2.1%	-7.9%
Cc1cccc(OCC(=O)Nc2ccc3c(c2)nc(CCNC(=O)c2ccco2)n3C)c1	-1.5%	-5.3%
O=C(NC1CCCC1)C(c1ccsc1)N(C(=O)Cc1cccs1)c1ccccc1 (stereo not drawn)	10µM*	10.3%
C/C(N=NC(=[SH+])SCc1ccccc1)=C1\C=CC=CN1.[Cl][Cu]	-8.2%	5.0%
O=S(=O)(c1cccc(F)c1)N1CCC(Oc2ccc(-n3cnnn3)cc2)CC1	-0.8%	-2.9%
O=C(CCN1C(=O)c2ccccc2Sc2ncccc21)Nc1ccc(F)cc1	-16.6%	-1.5%
Clc1nc2ccccc2cc1/C=N/Nc1nc2ccccc2[nH]1	?	28.2µM*
Cc1cc(=O)oc2cc(OCC(=O)NCc3ccccn3)ccc12	2.4%	-6.9%
[ClH+][Cu][ClH+].[Cu].[OH2+]c1ccc2ccccc2c1CN1CCCCC1.[OH2+]c1ccc2ccccc2c1CN1CCCCC1	-5.0%	1.4%
COc1ccc2c3c([nH]c2c1)C(C)=NCC3	10µM*!	-3.3%
Cc1cc(-c2ccc(C)c(S(=O)(=O)Nc3cccc(C#N)c3)c2)on1	-17.6%	-3.8%
COc1ccccc1NC(=O)c1cnc(Nc2ccccc2OC)c2ccccc12	?	-10.4%
COc1cccc(Nc2nc(-c3sc(NC(=O)c4ccccc4)nc3C)cs2)c1	?	1.4%
COCCNC(=O)Nc1ccc2nc(-c3cccs3)c(-c3cccs3)nc2c1	?	-9.7%
CCOc1ccc(CN2C(=O)c3ccccc3Sc3ccc(C(=O)OC)cc32)cc1	-11.9%	0.9%
COc1ccccc1/C=N/NC(=O)C1=NNC(c2ccccc2)(c2ccccc2)C1	15.8µM*	-9.6%
COc1cccc(-n2cc(C(=O)NCCc3ccc(C)cc3)c3ccccc3c2=O)c1	19.9%	0.3%
COc1ccc(NC(=O)C2(c3ccc(NC(=O)c4ccc(OC)c(OC)c4)cc3)CCCC2)cc1	2.1%	2.4%
COc1ccc(C(=O)NCCc2nc3ccccc3[nH]2)cc1	-15.4%	12.6µM*
SMILES	Cruzain inh noDet	Cruzain Triton
N#Cc1c(N2CCCC(O)C2)nc(N)c2c(N)nc3c(c12)CC(=O)N3C12CC3CC(CC(C3)C1)C2 (stereo not drawn)	1.9%	-15.1%
CCN(CC)c1ccc(/C=N/N=C(c2ccccc2)c2ccccc2)c(O)c1	25.1µM*	-5.3%
COC(=O)c1ccccc1NC(=O)Cc1noc2ccc(C)cc12	2.4%	-4.2%
N#Cc1c(OCC(=O)c2ccccc2)nc2c(c1-c1ccco1)CCc1ccccc1-2	7.94µM*	14.1µM*
CN(C)Cc1cc(O)c(O)c(CN(C)C)c1	-4.0%	3.1%
COc1cc(NS(=O)(=O)c2ccc(C)cc2C)cc(OC)c1OC	1.4%	1.7%
Cc1cc(-c2csc(NC(=O)c3ccc(S(=O)(=O)N(C)C)cc3)n2)c(C)n1-c1ccccc1	15.8µM*	-5.2%
COc1ccc(N(Cc2cccs2)C(=O)Nc2ccccc2)cc1	-2.6%	-6.0%
CCOc1ccc(-c2cc(C(=O)Nc3ccc(NC(C)=O)cc3)no2)cc1	-4.1%	-1.0%
COc1cccc(NC(=O)CSc2nc(=O)n(Cc3ccco3)c3c2CCC3)c1	-14.1%	-3.7%
Cc1ccc(NC(=O)NCCc2c(C)nn(C)c2C)c(Cl)c1	-2.9%	0.2%
CCOC(=O)C1CCCN(S(=O)(=O)c2csc(C(N)=O)c2)C1 (stereo not drawn)	-2.4%	0.3%
CC(=O)Nc1ccc(/C=N/NC(N)=S)cc1	11.2µM*	-17.1%
Cc1ccc(-c2noc(-c3ccccc3NC(=O)C3CC(=O)N(c4ccc(C)cc4)C3)n2)cc1 (stereo not drawn)	19.3%	-0.8%
O=C1CCCc2cc(S(=O)(=O)N3CCCC(C(=O)Nc4ccc(F)c(Cl)c4)C3)ccc2N1 (stereo not drawn)	?	-9.6%
